Inconclusive results are not listed. Activity calls are given as the source filed them. Calls come from the whole dose curve; as a rule, active = well fitted inhibition curve with a large enough effect; inconclusive = small, poorly fitted or top-dose-only effect; inactive = flat fitted curve, though single readings scatter.
tested on: CRL-7250; assay: qHTS assay to identify novel small-molecules to repurpose for Merkel cell carcinoma treatment (AID 1296009); conditions: MCC and control cell lines, CellTiter-Glo viability, 72 h; series mostly up to 92 µM; activity change, negative = cytotoxicity: at the top concentration; note: nearly all actives have a fitted effect of over 60% in size
Summary of the method: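 Cells were incubated with compound for 72 hr at 37 degree celsius before CellTiter-Glo addition. Luminescence was normalized with no-cell wells as full cytotoxicity and DMSO as baseline.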

SMILES	outcome
C[C@H]1CC[C@H]2[C@@H](C=C[C@@](C)(O)[C@]2(C)C(=O)CCO)C1	inactive
COc1ccc(OC)c(C2C(C#N)=C(N)Oc3n[nH]c(-c4ccc5ccccc5c4)c32)c1 (stereo unspecified)	inactive
CC(=O)OC(C)(C)/C=C/C(=O)[C@](C)(O)C1[C@H](O)C[C@@]2(C)[C@@H]3CC=C4[C@@H](C[C@H](O[C@@H]5O[C@H](CO)[C@@H](O)[C@H](O)[C@H]5O)C(=O)C4(C)C)[C@]3(C)C(=O)C[C@]12C (stereo partly specified)	inactive [at 17.4 µM]
COC(=O)C[C@H]1C(C)(C)[C@H](OC(=O)C(C)C)[C@@]2(O)C(=O)[C@]1(C)C1CC[C@]3(C)C(CC(=O)O[C@H]3c3ccoc3)[C@]13O[C@@H]32 (stereo partly specified)	inactive [at 17.4 µM]
CCOC(=O)CSc1nc2c(sc3ccccc32)c(=O)n1CCCN1CCCC1	inactive
O=C(O)Cn1nnc(-c2ccc(CN(CCCCOc3ccc(CN4CCCC4)cc3)CCc3ccccc3)cc2)n1	inactive
C=C(C)[C@@H](C)[C@H]1O[C@]23C[C@]4(CO2)C(CCC2[C@@]5(C)CC[C@H](O[C@@H]6OC[C@H](O)[C@H](O[C@@H]7O[C@H](CO)[C@@H](O)[C@H](O)[C@H]7O)[C@H]6O[C@@H]6O[C@@H](CO)[C@H](O)[C@H]6O)C(C)(C)C5CC[C@]24C)C3[C@@](C)(O)[C@@H]1OC(C)=O (stereo partly specified)	inactive [at 9.27 µM]
CC(=O)c1ccc(O[C@@H]2OC[C@@H](O)[C@H](O)[C@H]2O[C@]2(CO)O[C@H](CO)[C@@H](O)[C@@H]2O)c(O)c1	inactive [at 17.4 µM]
NS(=O)(=O)c1ccc(NC(=O)Nc2ccc(F)cc2)cc1	inactive
C[C@H]1/C=C/C=C/C=C/C=C/C=C/[C@@H](O)[C@H](C(=O)O)[C@H](O)C[C@H](O)CCC[C@H](O)C[C@H](O)C[C@H](O)[C@@H](C)C(=O)O[C@@H]1C	inactive [at 17.4 µM]
C=CC1C(OC2OC(CO)C(O)C(O)C2O)OC=C2C(=O)N3C(C(=O)O)Cc4c([nH]c5ccccc45)C3CC21 (stereo unspecified)	inactive [at 17.4 µM]
Cc1cc(O)cc(O[C@@H]2O[C@H](CO)[C@@H](O)[C@H](O)[C@H]2O)c1	inactive
COc1cc(CC2COC(c3ccc(OC4OC(CO)C(O)C(O)C4O)c(OC)c3)C2CO)ccc1O (stereo unspecified)	inactive [at 17.4 µM]
OC[C@H]1O[C@@H](OCCc2ccccc2)[C@H](O[C@@H]2OC[C@@H](O)[C@H](O)[C@H]2O)[C@@H](O)[C@@H]1O	inactive [at 17.4 µM]
CN(C)C(=O)C(O)C(Cc1ccccc1)NC(=O)c1cc2cc(Cl)ccc2[nH]1 (stereo unspecified)	inactive
CCC(C)/C=C(C)/C=C/C1=CC2=C(Cl)C(=O)C(C)(OC(C)=O)C(=O)C2=CN1C1CCCCN(C(CCC(N)=O)C(=O)O)C1=O (stereo unspecified)	inactive [at 17.4 µM]
COc1cc(COC2OC(CO)C(O)C(O)C2O)cc(OC)c1O (stereo unspecified)	inactive
COC(=O)c1ccccc1O[C@@H]1O[C@H](CO)[C@@H](O)[C@H](O)[C@H]1O[C@@H]1O[C@@H](C)[C@H](O)[C@@H](O)[C@H]1O	inactive [at 17.4 µM]
C=C1C[C@@]23CCC4[C@@](C)(CCC[C@@]4(C)C(=O)OC)C2CC[C@@H]1C3 (stereo partly specified)	inactive
C=C1CC[C@H]2[C@@H](/C=C(\C)C(=O)[C@@]3(OC(C)=O)C[C@H](C)[C@H](OC(C)=O)[C@@H]3[C@H]1OC(C)=O)C2(C)C	inactive [at 17.4 µM]
O=C(O)/C=C/c1ccc(O[C@@H]2O[C@H](CO)[C@@H](O)[C@H](O)[C@H]2O)cc1	inactive
CC(C)c1c(O)ccc2c1CC[C@H]1C(C)(C)CCC[C@]21C	inactive
C=C1C2(CCC(=O)OC2(C)C)CC(OC(=O)/C(C)=C/C)C2(C)C13OC14C(=O)OC(C)(C(=O)C12C(=O)OC4C)C3OC(C)=O (stereo unspecified)	inactive [at 17.4 µM]
C[C@@H]1O[C@@H](O[C@H]2[C@H](OC(=O)[C@]34CCC(C)(C)C[C@H]3C3=CCC5[C@@]6(C)C[C@H](O)[C@H](O[C@@H]7O[C@H](CO)[C@@H](O[C@H]8OC[C@](O)(CO)[C@H]8O)[C@H](O)[C@H]7O)[C@@](C)(CO)C6[C@H](O)C[C@@]5(C)[C@]3(C)C[C@H]4O)OC[C@H](O)[C@@H]2O)[C@H](O)[C@H](O)[C@H]1O[C@@H]1OC[C@@H](O)[C@H](O[C@@H]2OC[C@](O)(CO)[C@H]2O)[C@H]1O (stereo partly specified)	inactive [at 9.27 µM]
COc1cccc(CN(C(=O)CC(C)(C)C)[C@H]2C[C@H](C(=O)N3CCNCC3)N(Cc3ccc4c(c3)OCO4)C2)c1	inactive
C[C@@H]1CC[C@H]2C(C)(C)[C@H](O)[C@H](O)C[C@]2(C)[C@@]12Cc1c(O)cc3c(c1O2)CNC3=O	inactive

Source: PubChem BioAssay (NCATS)
